Most compounds without a hit are left out; they make up all but 2.6% or so of the library.
aDG glyco act – activators of alpha-DG glycosylation, primary screen, uHTS, Pro5-aDG cells, AlphaScreen; alpha-DG glycosylation AlphaScreen (IIH6); 0% Pro5, 100% B10-LARGE cell signal; activation, % at 10 µM; actives 0.22% (n = 360,000); AID 624168, 2012;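 active means activation of at least 8% versus controls, or a plate z-score of at least 8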;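 further: Pro5 are CHO cells carrying HIG-tagged alpha-DG that lacks glycosylation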
HSP90 refold inh – HSP90 inhibitors, primary screen, cell lysate, luminescence | actives 0.91% (n = 290,000) | inhibition, % at 5.6 µM | Rabbit reticulocyte lysate, luciferase refolding luminescence, 3 h | AID 1789, 2009;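 active means inhibition above the screen-wide mean plus 3 SD, computed separately per campaign, cut at about 16% in these data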;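 further: inhibitors lower the luminescence because luciferase stays unfolded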
TROY signal inh – inhibitors of TROY-driven NF-kB signaling, primary screen, Q293 LMP1-TROYcd cells, NF-kB luciferase, uHTS; Q293 LMP1-TROYcd NF-kB luciferase reporter, 4 h; inhibition, % at 10 µM; actives 0.98% (n = 360,000);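 active means compounds whose plate-normalised and pattern-corrected inhibition of the luciferase reporter signal at the single screening dose is 50% or more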
LGR2 antag – inhibitors of bursicon-induced LGR2 CRE-luciferase signal, primary screen, cell-based, HEK293, CRE-luciferase reporter, bursicon stimulation. Drosophila bursicon receptor LGR2 (rickets). bursicon-stimulated, 4 h. inhibition, % at 9.99 µM. actives 0.35% (n = 380,000). AID 720647, 2013;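 active means drop in luminescence signal, shown as inhibition above about 50% in the replicate tests, limit read from the data, passing the limit was not always enough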;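 further: agonist challenge used bursicon conditioned medium at about half maximal strength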
EBV LMP1 NFkB – EBV LMP1-driven NF-kappaB luciferase reporter inhibitors, primary screen, cell-based, luminescence, single point | AID 504558, 2011 | LMP1-induced NF-kappaB luciferase reporter cells | actives 0.69% (n = 350,000) | inhibition, % at 12.5 µM; in the data active means inhibition above about 41%
TWEAK-Fn14 inh – inhibitors of TWEAK-Fn14 signaling, primary screen, luciferase reporter cells, uHTS | TWEAK-stimulated Fn14 reporter cells, luciferase luminescence, 8 h | inhibition, % at 10 µM | actives 2% (n = 360,000) | AID 1159606, 2016; in the data active means inhibition above about 50%
HSP90 confirm – HSP90 inhibitors, confirmation, cell lysate, luminescence | shares compounds with HSP90 refold inh | rabbit reticulocyte lysate, luciferase refolding luminescence, 3 h | inhibition, % at 5.9 µM | actives 64% (n = 2,300) | AID 1846, 2009; in the data active means inhibition above about 18%
FLuc counter – firefly luciferase inhibitors, HSP90 counter-screen, confirmation, artefact control for HSP90 inhibitor project, biochemical, luminescence, triplicate | inhibition, % at 5.9 µM | shares compounds with HSP90 refold inh | purified native firefly luciferase | actives 48% (n = 2,300);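 active means inhibition above the mean inhibition of all tested sample wells plus 3 SD, cut at about 10% in these data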
Target sequence (P08659 whole entry, looked up): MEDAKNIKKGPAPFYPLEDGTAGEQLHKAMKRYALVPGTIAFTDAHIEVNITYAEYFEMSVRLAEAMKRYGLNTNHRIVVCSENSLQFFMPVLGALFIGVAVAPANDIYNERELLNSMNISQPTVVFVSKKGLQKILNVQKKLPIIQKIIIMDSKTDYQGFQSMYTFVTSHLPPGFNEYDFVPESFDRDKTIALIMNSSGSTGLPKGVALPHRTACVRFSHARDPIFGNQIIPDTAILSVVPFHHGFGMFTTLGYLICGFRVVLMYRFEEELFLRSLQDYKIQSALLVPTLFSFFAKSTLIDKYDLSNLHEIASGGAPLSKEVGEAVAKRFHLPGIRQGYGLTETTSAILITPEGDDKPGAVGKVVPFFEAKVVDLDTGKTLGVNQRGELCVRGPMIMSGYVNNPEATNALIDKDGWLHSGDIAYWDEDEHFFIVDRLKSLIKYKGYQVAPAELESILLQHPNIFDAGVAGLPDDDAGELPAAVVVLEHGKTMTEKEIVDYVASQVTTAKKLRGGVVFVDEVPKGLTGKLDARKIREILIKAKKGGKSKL
Of the large screens only hits and unclear results are named; the others gave an inactive call (follow-up assays come after a bar, where shown).

COC(=O)NC(NC(=S)Nc1cccc(C)c1)C(Cl)(Cl)Cl (configuration not stated)	none
Cc1nc(NC(=O)c2ccccc2)sc1-c1csc(Nc2ccc(Cl)cc2)n1	HSP90 refold inh 37 (no result: aDG glyco act, TROY signal inh, LGR2 antag, EBV LMP1 NFkB, TWEAK-Fn14 inh) | HSP90 confirm 26 | FLuc counter inactive
CCc1nnc(NS(=O)(=O)c2ccc(N/C=C/C(=O)c3ccc(C)cc3)cc2)s1	none
Cc1cc(C)c(S(=O)(=O)/N=C2\C=C(Nc3ccc(C(=O)O)cc3)C(=O)c3ccccc32)c(C)c1	HSP90 refold inh 45.9, TROY signal inh 62.4, TWEAK-Fn14 inh 96.5 | HSP90 confirm 78.8 | FLuc counter inactive
CS(=O)(=O)Nc1ccc2c(c1)[C@@H]1C[C@@H](CC(=O)NCc3ccc(Cl)cc3)O[C@@H](CO)[C@@H]1O2	none (no result: aDG glyco act, HSP90 refold inh, TROY signal inh, EBV LMP1 NFkB, TWEAK-Fn14 inh)
CC(Oc1ccccc1)C(=O)Nc1ccc(C(N)=O)cc1 (configuration not stated)	none (no result: LGR2 antag)
O=C(O)c1ccc(N2C(=O)/C(=C/C=C/c3ccccc3)SC2=S)cc1	none
O=C1CCCc2nc3c(cc21)C(O)Oc1c-3ccc2ccccc12 (configuration not stated)	HSP90 refold inh 31 | HSP90 confirm 38 | FLuc counter inactive
C[C@H]1CN([C@@H](C)CO)C(=O)c2cccc(NC(=O)CCCCCC(=O)Nc3ccccc3N)c2O[C@H]1CN(C)C	none (no result: aDG glyco act, HSP90 refold inh, TROY signal inh, EBV LMP1 NFkB, TWEAK-Fn14 inh)
O=C(N/N=C/c1cc(O)ccc1Br)c1cccnc1	HSP90 refold inh 36.9 | HSP90 confirm inactive | FLuc counter inactive
O=C(/C=C/c1ccccc1O)c1ccccc1	none (no result: HSP90 refold inh)
C[C@@H]1CCCCO[C@@H](CN(C)C(=O)Cc2ccccc2)[C@H](C)CN([C@@H](C)CO)C(=O)c2cc(NC(=O)c3ccncc3)ccc2O1	none (no result: aDG glyco act, HSP90 refold inh, TROY signal inh, EBV LMP1 NFkB, TWEAK-Fn14 inh)
O=C(CSc1cn(CCNC(=O)c2ccc3ccccc3c2)c2ccccc12)NCc1ccco1	HSP90 refold inh 18.9, TWEAK-Fn14 inh 59.9 | HSP90 confirm 21.8 | FLuc counter inactive
Cc1nc(NC(=O)c2ccco2)sc1-c1csc(Nc2ccc(Cl)cc2)n1	HSP90 refold inh 19 (no result: LGR2 antag) | HSP90 confirm inactive | FLuc counter inactive
Cc1nc(NC(=O)c2ccccc2)sc1-c1csc(Nc2cccc(Cl)c2)n1	HSP90 refold inh 42 (no result: aDG glyco act, TROY signal inh, LGR2 antag, EBV LMP1 NFkB, TWEAK-Fn14 inh) | HSP90 confirm 27 | FLuc counter inactive
COc1ccc(S(=O)(=O)Nc2cccc3c2O[C@H](CN(C)S(=O)(=O)c2ccc(OC)cc2)[C@@H](C)CN([C@@H](C)CO)C3=O)cc1	none (no result: aDG glyco act, HSP90 refold inh, TROY signal inh, EBV LMP1 NFkB, TWEAK-Fn14 inh)
Cn1c2ccccc2c2cc(/C=N/NC(=O)c3ccccc3F)ccc21	none
Cc1ccc2cc(CN(Cc3ccco3)C(=O)c3ccccc3)c(=O)[nH]c2c1C	none (no result: LGR2 antag)
CN(C)c1ccc(N=Nc2ccccc2Br)cc1	HSP90 refold inh 52, LGR2 antag inconclusive, TWEAK-Fn14 inh 77 | HSP90 confirm 65 | FLuc counter 54
CCOC(=O)N1CCN(C(=O)C(=O)Nc2ccc3nc4n(c(=O)c3c2)CCCCC4)CC1	none
CC=Cc1ccc2n(c1=O)C[C@H]1[C@H](CO)[C@@H](C(=O)NCC3CCCCC3)[C@@H]2N1C(=O)CC (mixture of isomers)	none (no result: aDG glyco act, HSP90 refold inh, TROY signal inh, EBV LMP1 NFkB, TWEAK-Fn14 inh)
O=C(C[C@@H]1C=C[C@@H](NC(=O)C2CCOCC2)[C@@H](CO)O1)NCC1CCCCC1	none (no result: aDG glyco act, HSP90 refold inh, TROY signal inh, EBV LMP1 NFkB, TWEAK-Fn14 inh)
COc1ccc(C(=O)NCCn2cc(SCC(N)=O)c3ccccc32)cc1	HSP90 refold inh 73.6, TROY signal inh 62.8, TWEAK-Fn14 inh 50.6 | HSP90 confirm inactive | FLuc counter inactive
O=C(/C=C/c1ccc([N+](=O)[O-])cc1)NCc1ccccn1	none
Cc1cccc(NC(=O)C2CCN(S(=O)(=O)c3cccc4nsnc34)CC2)n1	none (no result: LGR2 antag)
CCCNC(=O)N(C)C[C@@H]1Oc2ncc(C3=CCCCC3)cc2C(=O)N([C@@H](C)CO)C[C@@H]1C	none (no result: aDG glyco act, HSP90 refold inh, TROY signal inh, EBV LMP1 NFkB, TWEAK-Fn14 inh)
O=C(CCNC(=O)C1CCN(S(=O)(=O)c2ccc(F)cc2)CC1)NCc1ccc(F)cc1	none
Cc1cccc(NC(=O)c2sc3nc(-c4ccccc4)cn3c2C)n1	HSP90 refold inh 27 | HSP90 confirm inactive | FLuc counter inactive
C[C@@H]1CN([C@H](C)CO)C(=O)c2cc(NS(=O)(=O)c3cccs3)ccc2O[C@@H](C)CCCCO[C@@H]1CN(C)S(C)(=O)=O	none (no result: aDG glyco act, HSP90 refold inh, TROY signal inh, EBV LMP1 NFkB, TWEAK-Fn14 inh)
CCCc1ccc(OCc2ccc(C(=O)N/N=C/c3cccnc3)o2)cc1	HSP90 refold inh 36.3 | HSP90 confirm 25.6 | FLuc counter inactive
O=C(O)c1ccc(NC2=C/C(=N/S(=O)(=O)c3ccccc3)c3ccccc3C2=O)cc1	HSP90 refold inh 86.2, TROY signal inh 50.4, LGR2 antag 98.9, TWEAK-Fn14 inh 96.7 | HSP90 confirm 92.5 | FLuc counter inactive
O=C(/C=C\Nc1ccccn1)c1ccc(Cl)cc1	HSP90 refold inh 38.8, TWEAK-Fn14 inh 87.5 (no result: LGR2 antag) | HSP90 confirm 80.3 | FLuc counter 73.3
Cn1c(O)c(N=NC(=O)CNC(=O)c2ccccc2)c2ccccc21	none
CC1CCCN(C(=O)CSc2nnc(-c3c[nH]c4ccccc34)o2)C1 (configuration not stated)	HSP90 refold inh 38 | HSP90 confirm inactive | FLuc counter inactive
C[C@H](CO)N1C[C@H](C)[C@H](CN(C)S(=O)(=O)c2cn(C)cn2)Oc2c(NS(=O)(=O)c3ccccc3)cccc2C1=O	none (no result: aDG glyco act, HSP90 refold inh, TROY signal inh, EBV LMP1 NFkB, TWEAK-Fn14 inh)
Brc1ccc(-c2ncc3ccccn23)cc1	HSP90 refold inh 27.2 | HSP90 confirm inactive | FLuc counter inactive
CN(C)c1cccc2c(/C=N/O)ccc(N(C)C)c12	HSP90 refold inh 52.0 | HSP90 confirm inactive | FLuc counter inactive
CC(C)(C)c1ccc(C(=O)c2c[nH]c(C(=O)O)c2)cc1	HSP90 refold inh 53.5, TWEAK-Fn14 inh 50.4 | HSP90 confirm 62.6 | FLuc counter inactive
C[C@@H]1CCCCO[C@@H](CN(C)Cc2ccncc2)[C@H](C)CN([C@@H](C)CO)C(=O)c2cc(NC(=O)CCCCCC(=O)Nc3ccccc3N)ccc2O1	none (no result: aDG glyco act, HSP90 refold inh, TROY signal inh, EBV LMP1 NFkB, TWEAK-Fn14 inh)
CCCC(=NC(C)CC)C1=C(O)CC(c2ccccc2)CC1=O (configuration not stated)	HSP90 refold inh 24.2 | HSP90 confirm inactive | FLuc counter inactive
COc1ccc(-c2csc3ncnc(Nc4ccc(O)cc4)c23)cc1	none
Cc1cc([N+](=O)[O-])ccc1NC(=O)/C=C/c1cccs1	none
Cc1nc(NC(=O)c2ccccc2)sc1-c1csc(Nc2ccc(F)cc2)n1	HSP90 refold inh 44 (no result: aDG glyco act, TROY signal inh, LGR2 antag, EBV LMP1 NFkB, TWEAK-Fn14 inh) | HSP90 confirm 31 | FLuc counter inactive

High-throughput results from PubChem.
